In PMC4336329 (PLoS ONE, 2015):
Hit rate of the full screen: of about 310,000 compounds, about 14,000 (4.5%) showed an effect of 50% or more. The effect is printed as a negative number. Only a selection was taken, and strong results are over-represented in it overall.

Each compound was assayed against human ether-à-go-go-related gene (hERG) potassium channel (human, UniProt Q12809) (assay: primary screen, population patch clamp on CHO cells stably expressing hERG; higher = less effect of the substance).
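Also: peak tail current of the secondary pulse compared with the same well before compound.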

human ether-à-go-go-related gene (hERG) potassium channel, sequence (Q12809 whole entry, looked up): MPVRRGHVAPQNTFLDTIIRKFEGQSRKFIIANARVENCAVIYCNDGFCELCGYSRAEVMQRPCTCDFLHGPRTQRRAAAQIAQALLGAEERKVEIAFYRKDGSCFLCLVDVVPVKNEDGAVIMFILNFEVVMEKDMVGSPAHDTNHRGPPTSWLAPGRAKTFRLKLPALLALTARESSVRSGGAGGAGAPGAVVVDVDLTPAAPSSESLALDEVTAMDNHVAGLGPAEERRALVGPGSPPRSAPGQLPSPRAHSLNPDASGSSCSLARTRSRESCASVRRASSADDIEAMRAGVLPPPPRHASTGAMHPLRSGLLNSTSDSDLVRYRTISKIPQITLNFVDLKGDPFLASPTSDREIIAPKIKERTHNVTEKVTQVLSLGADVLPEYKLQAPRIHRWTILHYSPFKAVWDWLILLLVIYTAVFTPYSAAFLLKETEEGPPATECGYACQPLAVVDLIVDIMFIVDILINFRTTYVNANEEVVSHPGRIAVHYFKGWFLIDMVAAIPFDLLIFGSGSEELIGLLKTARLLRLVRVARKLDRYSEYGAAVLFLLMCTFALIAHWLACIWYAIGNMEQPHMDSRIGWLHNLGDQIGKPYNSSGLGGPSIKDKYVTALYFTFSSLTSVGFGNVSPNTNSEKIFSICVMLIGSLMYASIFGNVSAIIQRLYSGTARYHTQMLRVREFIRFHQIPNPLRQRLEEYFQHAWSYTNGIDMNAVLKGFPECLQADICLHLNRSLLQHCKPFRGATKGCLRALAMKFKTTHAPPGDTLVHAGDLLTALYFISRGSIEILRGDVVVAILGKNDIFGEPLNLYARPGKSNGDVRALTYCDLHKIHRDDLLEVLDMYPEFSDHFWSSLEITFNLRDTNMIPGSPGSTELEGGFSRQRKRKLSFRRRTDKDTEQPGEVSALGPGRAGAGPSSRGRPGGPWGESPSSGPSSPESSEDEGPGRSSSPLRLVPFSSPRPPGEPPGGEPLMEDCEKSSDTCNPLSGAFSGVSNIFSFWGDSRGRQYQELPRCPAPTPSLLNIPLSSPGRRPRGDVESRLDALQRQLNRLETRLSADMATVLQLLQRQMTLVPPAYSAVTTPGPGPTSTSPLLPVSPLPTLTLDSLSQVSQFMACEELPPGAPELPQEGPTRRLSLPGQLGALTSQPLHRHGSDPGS

Structure (SMILES)	hERG current change (%, negative = inhibition) at 10uM [%]
CC(=O)NCCC(=O)N1CCc2c([nH]c3ccccc23)C1c1cccc(C)c1 (centres unmarked)	-14.3
Cc1ccc(C2(C(F)(F)F)N=C3Sc4cc(C)cc(C)c4N3C(=O)N2)cc1 (centres unmarked)	-4.05
CC(NCc1ccc(OCc2ccc(Cl)cc2)cc1)C(O)c1ccccc1.Cl (centres unmarked)	-62.5
Cc1ccc(NC(=O)C2CCCN(c3ncccn3)C2)cc1F (centres unmarked)	-0.00042
COC(=O)c1ccc(CN2CCC(CO)(Cc3ccccc3Cl)CC2)cc1	-64.8
CCCCCn1c(C(C)NC(=O)CCC)nc2ccccc21 (centres unmarked)	-48.4
Cn1c(=O)c2c(nc(SCCN3CCOCC3)n2C)n(C)c1=O	16.9
Cc1ccc2nc(SCC(=O)N3CC(C)OC(C)C3)nc(=O)n2c1 (centres unmarked)	-13
Cc1cc(C)nc(NC(=O)c2c(F)c(F)c(F)c(C(=O)Nc3cc(C)cc(C)n3)c2F)c1	-8.14
COc1ccccc1CNC(=O)C(NC(=O)Nc1ccccc1)C(C)C (centres unmarked)	13
O=C(NCc1ccccc1Cl)/C(=C\c1cccnc1)NC(=O)c1ccccc1	-48.7
CC(=O)Nc1ccc(C(=O)OC2CCOC2=O)cc1 (centres unmarked)	12.5
Cl.O=C(CN1CCN(c2ccc(F)cc2)CC1)N1CCC(Cc2ccccc2)CC1	-30.3
CN(CCC#N)C(=O)COC(=O)c1ccc(Cl)c(S(N)(=O)=O)c1	21.8
COc1ccc(OC)c(NC(=O)Cc2coc3ccc4ccccc4c23)c1	0.772
CC(C)OC(=O)c1ccc(NC(=O)Cn2c(-c3nonc3N)nc3ccccc32)cc1	18.4
CCOC(=O)C1CCCN(S(=O)(=O)c2ccc3c4c(cccc24)C(=O)N3CC)C1 (centres unmarked)	-63.5
Cc1ccc(C)c(C(=O)Nc2cc(C)nn2-c2nc(C)cc(C)n2)c1	3.98
Br.CCCn1c(=N)n(CC(=O)c2ccc(Cl)cc2)c2ccccc21	-53
CCOc1ccc(S(=O)(=O)NCCC(=O)OC(C)C(=O)N2CCc3ccccc32)cc1 (centres unmarked)	-22.6
COc1ccc(C)cc1S(=O)(=O)N(CC(=O)NCc1ccc(Cl)cc1)Cc1ccccc1	8.35
Cc1cc(C)n(C(=O)CNC(=O)C2COc3ccccc3O2)n1 (centres unmarked)	14.5
COc1ccc(NC(=O)CSC2CC(=O)N(c3ccc4c(c3)OCCO4)C2=O)cc1 (centres unmarked)	4.54
COc1ccccc1Cn1c(=O)c2ccccc2n2c(SCC(=O)N3CCCCC3)nnc12	15.2
CN(Cc1ccc(F)cc1)C(=O)c1cc(COc2ccc(-n3cncn3)cc2)on1	-78.3
O=c1c2ccccc2c(=O)n(Cc2ccccc2)n1Cc1ccccc1	16.8
O=c1oc2ccccc2n1CCn1c2ccccc2c2nc3ccccc3nc21	10.7

Structure (SMILES)	hERG current change (%, negative = inhibition) at 10uM [%]
O=C(NC1CCN(Cc2ccccc2)CC1)c1ccc2c(c1)[nH]c(=O)n2Cc1ccc(F)cc1	-21.8
CCOC(=O)c1c(NC(=O)CSc2nncn2C)sc(C)c1C	-4.02
COc1ccc(C(=O)CSc2nnc(-c3ccoc3C)n2CC2CCCO2)cc1 (centres unmarked)	-11.7
CCN1CCN(c2ccc(S(=O)(=O)N3CCCCC3)cc2NC(=O)c2sccc2C)CC1	-71.4
O=C(c1ccccc1)c1cccn1CC(=O)N1CCN(c2ccccc2)CC1	-9.33
CCN(Cc1ccccc1)C(=O)COC(=O)c1c(C)nsc1NC	-6.97
COc1cccc(CNC(=O)C2CCCN(c3cnccn3)C2)c1 (centres unmarked)	-14.4
CC(=O)Nc1ccc(NC(=O)COC(=O)Cc2c[nH]c3ccccc23)cc1	10.2
O=C(C1CCCN(S(=O)(=O)c2cccc3nsnc23)C1)N1CCN(c2ccccn2)CC1 (centres unmarked)	-50.2
Cc1ccc(NC(=O)CN(C)C(=O)CCC(=O)c2cccs2)cc1	-16.2
O=C(c1cccs1)N1CCCN(c2ncnc3scc(-c4ccccc4)c23)CC1	-60.7
CCCCC1(C)NC(=S)N2N1C(=S)NC2(C)CCCC (centres unmarked)	15.1
CCN(CC(=O)NCc1cccs1)C(=O)/C=C/c1cccc(Br)c1	-66.8
CC(C)C[C@H](NC(=O)c1cc2cc(Cl)ccc2n1C)C(=O)N1CCC(C(=O)O)CC1	13.5
CCCCCN(C(=O)CCC(=O)OCC(=O)c1ccc(F)c(F)c1)c1c(N)n(CCCC)c(=O)[nH]c1=O	-33.7
COc1ccc(C(=O)NCc2ccc(N3CCN(C)CC3)cc2)cc1	5.1
CCOC(=O)Cn1cc(C#N)c(=O)[nH]c1=O	-17.8
O=C(c1nc(SCc2ccc([N+](=O)[O-])cc2)n2ccccc12)C(F)(F)F	-71.1
COc1ccc2nc(SCC(=O)NCCc3ccccc3)[nH]c2c1	-21.6
C/C(=C\C(=O)N1CCc2ccccc21)C(=O)O	18.5
CCOC(=O)C1(Cc2ccccc2Cl)CCN(C(=O)CN2CCOC2=O)CC1	8.88
CCCCCC(=O)Nc1cccc(C2=NOC3(C2)C[C@@H](C(N)=O)N(C(=O)c2ccc(Cl)cc2)C3)c1 (some centres unmarked)	-29.6
O=C(OCn1nnc2ccccc2c1=O)c1ccc2c(=O)n3c(nc2c1)CCC3	-7.06
CCCn1c(SCc2cc(=O)[nH]c3ccccc23)nc2c1c(=O)n(C)c(=O)n2C	-7.61
CN1CCN(c2ccc(C(F)(F)F)cc2NC(=O)c2ccco2)CC1	-54.5
COc1ccc(-c2noc(N3CCC(C(=O)NCCCN4CC(C)CC(C)C4)CC3)n2)cc1 (centres unmarked)	-18.1
